In PubChem BioAssay (Tox21):
Records with an inconclusive call do not appear. Entries that show only a call come without a potency. The source made the active and inactive calls. Calls follow the shape of the full dose curve.

Molecular target: Acetylcholinesterase (Homo sapiens) (UniProt P22303)
Test: Acetylcholinesterase (AChE) small molecule antagonists: fluorescence cell-based qHTS assay (AID 1347398); also: nearly all actives have a fitted effect of over 50% in size
Conditions: SH-SY5Y cells; Potency: AChE activity; outcome: AChE activity; series mostly up to 115 µM
Method in brief: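 Human SH-SY5Y cells were plated overnight at 37 C, exposed to compound for 30 min at 37 C, 5% CO2, then given acetylthiocholine plus Thiolite Green for 40 min at room temperature; thiocholine fluorescence (Ex/Em 490/520 nm) reports endogenous AChE activity.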
Potency is read from the fitted curve at half-maximal effect.

Sequence of Acetylcholinesterase (Homo sapiens) (P22303 whole entry, looked up): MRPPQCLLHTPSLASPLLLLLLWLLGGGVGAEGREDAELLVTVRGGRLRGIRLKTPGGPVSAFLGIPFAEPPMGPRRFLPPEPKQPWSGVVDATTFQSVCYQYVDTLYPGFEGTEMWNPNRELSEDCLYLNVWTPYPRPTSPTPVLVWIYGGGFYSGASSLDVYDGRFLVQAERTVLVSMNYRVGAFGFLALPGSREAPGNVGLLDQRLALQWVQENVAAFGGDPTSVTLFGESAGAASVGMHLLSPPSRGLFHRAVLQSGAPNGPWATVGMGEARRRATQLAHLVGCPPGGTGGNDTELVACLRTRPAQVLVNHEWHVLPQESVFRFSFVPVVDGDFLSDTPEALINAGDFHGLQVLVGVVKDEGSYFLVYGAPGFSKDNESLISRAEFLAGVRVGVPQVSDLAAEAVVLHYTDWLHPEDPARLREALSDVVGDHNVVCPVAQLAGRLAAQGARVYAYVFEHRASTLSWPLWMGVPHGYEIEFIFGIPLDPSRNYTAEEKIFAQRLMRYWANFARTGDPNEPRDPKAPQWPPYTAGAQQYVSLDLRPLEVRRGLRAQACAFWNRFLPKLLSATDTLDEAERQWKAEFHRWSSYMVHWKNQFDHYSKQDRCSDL

| SMILES | Potency | activity change, negative = inhibition |
| --- | --- | --- |
| CCOCCOCCOCCO | inactive | – |
| CCCCCCCCCCCC(=O)OCC(O)CO (stereo not given) | inactive | – |
| Cc1cccc(C(C)(C)C)c1O | inactive | – |
| O=C(O)CCNC(=O)c1ccc(N=Nc2ccc(O)c(C(=O)O)c2)cc1 | inactive | – |
| CCN(CC)CC1CCCCN1CC(=O)N1c2ccccc2C(=O)Nc2cccnc21 (stereo not given) | inactive | – |
| O=[N+]([O-])c1c(Cl)cc(Cl)cc1Cl | inactive | – |
| CCCC(=O)O[C@]1(C(=O)CO)CC[C@H]2[C@@H]3CCC4=CC(=O)CC[C@]4(C)[C@H]3[C@@H](O)C[C@@]21C | inactive | – |
| c1ccc2cc3c(ccc4ccccc43)cc2c1 | inactive | – |
| CCOC(=O)C(O)c1ccccc1 (stereo not given) | inactive | – |
| C=C(C)C(=O)O | inactive | – |
| Cc1c(-c2cccnc2)c2ccccc2n1CCCCC(=O)O | inactive | – |
| Cc1nnc(NS(=O)(=O)c2ccc(N)cc2)s1 | inactive | – |
| CCCCCCC(=O)O | inactive | – |
| O=C(O)C1CCC(C(=O)O)CC1 (stereo not given) | inactive | – |
| CC(=O)CC(C)(C)O | inactive | – |
| CCOC(=O)/C=C\C(=O)OCC | inactive | – |
| O=C(NC(Cc1cc(=O)[nH]c2ccccc12)C(=O)O)c1ccc(Cl)cc1 (stereo not given) | inactive | – |
| CC(=O)c1ccc(Cl)c(Cl)c1Cl | inactive | – |
| CC1=C(C)S(=O)(=O)CCS1(=O)=O | inactive | – |
| C=CC(=O)OCCOC1C2CCC1C1CC=CC12 (stereo not given) | – | -2.44% [at 23.8 µM] (inactive) |

| SMILES | Potency | activity change, negative = inhibition |
| --- | --- | --- |
| CCCCCCCCCCCC[N+](C)(C)CC(=O)[O-] | inactive | – |
| C#CC(C)(O)CC(C)C (stereo not given) | inactive | – |
| Cc1cccc(Nc2cc(Cl)nc(SCC(=O)O)n2)c1C | inactive | – |
| CN(C)CCCNCCCN(C)C | inactive | – |
| CC(C)c1ccc(O)c(C(C)C)c1 | inactive | – |
| CC(=O)/C=C/C1=C(C)CCCC1(C)C | 10.2 µM (active) | – |
| O=C(Nc1ccc(C(=O)O)c(O)c1)c1ccccc1 | inactive | – |
| O=C1c2cccc(O)c2C(=O)c2c(O)cc(CO)cc21 | inactive | – |
| COC(=O)OC | inactive | – |
| Cc1cc(C)c(C)c(C)c1 | inactive | – |
| C=C(c1ccc(C(=O)O)cc1)c1cc2c(cc1C)C(C)(C)CCC2(C)C | inactive | – |
| COc1cc(/C=C/c2ccccc2)oc(=O)c1 | inactive | – |
| Cc1ccc2c(n1)Oc1ccc(C(C)C(=O)OCC(=O)N(C)C)cc1C2 (stereo not given) | 4.9 µM (active) | – |
| CC(CN(CCN(CC(C)OCCO)CC(C)OCCO)CC(C)OCCO)OCCO (stereo not given) | inactive | – |
| NC(CSCC(=O)O)C(=O)O (stereo not given) | inactive | – |
| Nc1cccc(O)c1 | inactive | – |
| C=CCCCCCCCCO | inactive | – |
| Nc1nccs1 | inactive | – |
| NC(=O)c1cnccn1 | inactive | – |
| CCN(CCC#N)c1ccc(N=Nc2ccc([N+](=O)[O-])cc2)cc1 | inactive | – |
